Assay results as given in PMC4336329 (PLoS ONE, 2015).
Hit rate of the full screen: of about 310,000 compounds, about 14,000 (4.5%) showed an effect of 50% or more. The effect is printed as a negative number. This excerpt belongs to a sample that is enriched for strong results.

target: human ether-à-go-go-related gene (hERG) potassium channel (human, UniProt Q12809); test: primary screen, population patch clamp on CHO cells stably expressing hERG; higher = less effect of the substance
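Further: peak tail current of the secondary pulse compared with the same well before compound.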

human ether-à-go-go-related gene (hERG) potassium channel, sequence (Q12809 whole entry, looked up): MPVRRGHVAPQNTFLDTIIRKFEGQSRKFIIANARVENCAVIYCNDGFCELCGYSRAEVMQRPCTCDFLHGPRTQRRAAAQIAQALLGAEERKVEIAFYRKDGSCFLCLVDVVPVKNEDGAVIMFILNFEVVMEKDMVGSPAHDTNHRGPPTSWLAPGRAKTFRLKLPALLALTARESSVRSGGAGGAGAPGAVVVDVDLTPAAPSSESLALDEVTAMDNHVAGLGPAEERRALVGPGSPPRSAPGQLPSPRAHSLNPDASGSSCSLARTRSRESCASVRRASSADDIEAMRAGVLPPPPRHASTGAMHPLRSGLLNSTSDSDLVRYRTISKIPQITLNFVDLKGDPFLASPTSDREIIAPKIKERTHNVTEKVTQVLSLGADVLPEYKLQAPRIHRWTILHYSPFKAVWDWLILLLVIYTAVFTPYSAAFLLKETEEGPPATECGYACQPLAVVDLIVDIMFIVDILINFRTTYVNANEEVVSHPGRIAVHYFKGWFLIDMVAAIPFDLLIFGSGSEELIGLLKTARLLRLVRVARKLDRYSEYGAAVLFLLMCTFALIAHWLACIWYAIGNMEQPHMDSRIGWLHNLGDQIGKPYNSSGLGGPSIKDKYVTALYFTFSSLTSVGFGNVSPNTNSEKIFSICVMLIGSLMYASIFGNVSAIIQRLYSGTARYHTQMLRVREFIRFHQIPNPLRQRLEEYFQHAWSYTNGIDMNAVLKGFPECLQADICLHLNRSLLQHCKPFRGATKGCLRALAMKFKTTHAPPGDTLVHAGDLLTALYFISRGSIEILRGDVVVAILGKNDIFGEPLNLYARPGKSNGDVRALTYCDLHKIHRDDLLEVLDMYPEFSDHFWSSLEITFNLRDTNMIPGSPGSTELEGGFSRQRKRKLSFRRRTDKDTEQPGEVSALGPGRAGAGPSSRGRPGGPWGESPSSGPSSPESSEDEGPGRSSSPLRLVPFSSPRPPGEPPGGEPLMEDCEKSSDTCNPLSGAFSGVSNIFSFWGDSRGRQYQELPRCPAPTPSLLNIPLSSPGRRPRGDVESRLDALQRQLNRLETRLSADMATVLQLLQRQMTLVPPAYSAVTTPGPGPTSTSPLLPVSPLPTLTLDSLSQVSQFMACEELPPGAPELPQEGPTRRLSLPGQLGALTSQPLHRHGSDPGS

| SMILES | hERG current change (%, negative = inhibition) at 10uM [%] |
| --- | --- |
| Cc1ccccc1NC(=O)CSc1nc2ccccc2c2nc(CCn3cncc3C)nn12 | -55.6 |
| CCOC(=O)c1sc(NC(=O)CN2CCN(c3ccccc3)CC2)nc1C | -5.78 |
| COc1ccc(/C=N/n2cnnc2SCc2ccccc2)cc1 | -2.99 |
| COc1ccc(NCc2ccc3c(c2)OCO3)cc1Cl | -4.31 |
| CCOc1ccc(CN2CCC(n3nccc3NC(=O)C3CC3)CC2)cc1CO | -57.1 |
| Cc1cc(Br)ccc1OCCCCN1CCCCC1.O=C(O)C(=O)O | -78.9 |
| CN1CCN(CCC(=O)Nc2ccccc2Cl)CC1 | -1.75 |
| O=C(N/C(=C/c1ccccc1)C(=O)N1CCCCC1)c1ccc(Br)o1 | -7.64 |
| O=C(Nc1ncn[nH]1)c1cc(S(=O)(=O)Nc2cccc(C(F)(F)F)c2)ccc1Cl | 17.8 |
| Nc1ncn[nH]1 | 13.5 |
| COCCCNCCCCOc1c(Cl)cc(C)cc1Br.O=C(O)C(=O)O | -49.2 |
| CC(C)CCOP(=O)(c1ccc(N(C)C)cc1)C(O)c1ccc(Cl)cc1Cl (stereo not shown) | 0.259 |
| Cc1cccn2c(=O)c3cc(C#N)c(=NC(=O)c4ccncc4)n(CCCOC(C)C)c3nc12 | -85.1 |
| CCOC(=O)CSc1ncc(-c2ccccc2)nn1 | -6.58 |
| CCC(C)[C@H](NC(=O)N1CC(=O)Nc2ccccc21)C(=O)N1CCC[C@@H]1C(=O)O (stereo partly shown) | 13.5 |
| Cc1cccc(C(=O)NCC(=O)N2CCN(S(=O)(=O)/C=C/c3ccccc3)CC2)c1 | -18.5 |
| CC1CN(CCOCCOc2ccccc2-c2ccccc2)CC(C)O1.O=C(O)C(=O)O (stereo not shown) | -13.5 |
| O=C1NNC(=O)C1c1ccccc1 | 25.7 |
| O=C(CCN1CCN(c2ccccc2)CC1)Nc1ccccc1F | 8.14 |
| COC(=O)c1ccc(NC(=O)CCN2CCN(CCC(=O)Nc3ccc(C(=O)OC)cc3)CC2)cc1 | -15.4 |
| CN(Cc1ccccc1F)c1nc(-c2cccnc2)nc2ccccc12 | 3.92 |
| COc1ccc(CN2C(=O)c3cccnc3C2=O)cc1S(=O)(=O)NC1CCCCC1C (stereo not shown) | 10.8 |

| SMILES | hERG current change (%, negative = inhibition) at 10uM [%] |
| --- | --- |
| CC(=O)N=c1c(C#N)cc2c(=O)n3ccccc3nc2n1Cc1ccccc1 | -40.2 |
| CN1CCN(C(=O)C2CCCN(S(=O)(=O)c3ccc(Cl)cc3)C2)CC1 (stereo not shown) | -18.8 |
| c1ccc(-c2csc3ncnc(NCCCN4CCOCC4)c23)cc1 | -13.2 |
| COc1ccc(C(=O)/C=C/C(=O)N(Cc2ccccc2)C(C(=O)NC2CCCCC2)c2ccncc2)c(O)c1 (stereo not shown) | -19.3 |
| O=C(NCCCN1CCCC1)Nc1ccc(F)cc1 | 4.71 |
| Cc1ccc(NC(=S)NNC(=S)NC2CCCCC2)cc1 | 21 |
| COc1ccc(CCNC(=O)c2ccc(-c3ccc([N+](=O)[O-])cc3)o2)cc1OC | -60.7 |
| Cc1cc(C)n(-c2nc(NCCN(C)C)c3c4c(sc3n2)CCCC4)n1 | -16.3 |
| O=C1NC(=O)C(Nc2cccc3ccccc23)S1 (stereo not shown) | 7.89 |
| COc1ccc(C(=O)Oc2cc(C)[nH]c(=O)c2[N+](=O)[O-])c(OC)c1 | 11.9 |
| Cc1cccc(S(=O)(=O)NNC(=O)c2cc(-c3ccc(F)cc3)nc3ccccc23)c1 | 28.5 |
| CCOC(=O)c1[nH]c2ccc(OCC)cc2c1NC(=O)CN1CCC2(CC1)OCCO2 | -25.7 |
| CC(C)N(CCc1ccncc1)C(=S)Nc1cccc(Cl)c1 | -71.3 |
| O=C(COc1ccc(F)cc1)Nc1ccc(-n2cnnn2)cc1 | -49.5 |
| CC(/C=N/NC(=O)c1nnn(-c2nonc2N)c1C(C)C)=C\c1ccco1 | 8.07 |
| Cc1ccccc1NC(=S)N(CCN(C)C)C(C)c1ccco1 (stereo not shown) | -12.1 |
| COC(=O)c1c(-c2ccccc2)noc1-c1ccccc1 | 2.19 |
| CCN(CC)C(=O)C1CCCN(c2ccccc2[N+](=O)[O-])C1 (stereo not shown) | -1.67 |
| CC(NC(=O)CCn1nc(-c2ccc(Cl)cc2)ccc1=O)c1ccccc1 (stereo not shown) | -60.6 |
| COc1cc2c(C(=O)N3CCOCC3)c(CSc3ccccc3)n(C)c2cc1Br | -6.35 |
| COC(=O)c1ccc(C(=O)N2CCCC(CNC(=O)c3ccc(F)cc3)C2)cc1 (stereo not shown) | -5.82 |
| Cn1c(COc2ccccc2)nnc1SCc1nc2ccccc2[nH]1 | -9.92 |

| SMILES | hERG current change (%, negative = inhibition) at 10uM [%] |
| --- | --- |
| O=C1Nc2ccccc2/C1=N\N1CCOCC1 | 2.95 |
| COc1cc(CN2CCN(c3cccc(C)c3C)CC2)cc(Br)c1O | -12.6 |
| Cc1ccc2c(c1)C(c1ccc(F)cc1)N(C(=O)c1cc3ccccc3oc1=O)CC(=O)N2 (stereo not shown) | -55 |
| CN1C2CCC1CC(OC(=O)c1c[nH]c3ccccc13)C2.Cl (stereo not shown) | -40.2 |
| COc1ccc(CCN(C)C2CCCN(C(=O)c3sccc3C)C2)cc1OC (stereo not shown) | -55 |
| Cc1ccccc1NC(=O)Nc1ccc2c(c1)CCC2 | 24.4 |
| Cc1ccc(-n2nc(C)c(Sc3ccccc3[N+](=O)[O-])c2N)cc1 | -17.2 |
| O=C(COc1ccc(-n2cnnn2)cc1)N1CCN(c2ccc(F)cc2)CC1 | -71.5 |
| CC(=O)c1ccc(N2CCN(C(=O)Nc3ccc(C(C)C)cc3)CC2)cc1 | -63.7 |
| CCc1ccc(S(=O)(=O)N2CCCC(N3CCN(c4ccc(OC)cc4)CC3)C2)cc1 (stereo not shown) | -65.4 |
| Cc1ccc(C)c(OCCCCN2CCCCC2)c1.O=C(O)C(=O)O | -42.1 |
| CCOc1cccc(C2C(C(=O)c3ccc(C)o3)=C(O)C(=O)N2c2nccs2)c1 (stereo not shown) | 0.752 |
| COc1ccc(N2CC(C(=O)Nc3nc4ccccc4s3)CC2=O)cc1 (stereo not shown) | -48.9 |
| COc1ccccc1NC(=O)CSc1nc2c(sc3ccccc32)c(=O)n1CCN(C)C.Cl | 11.5 |
| CC(C)N1C(=O)C2ON(c3ccccc3)C(c3cccs3)C2C1=O (stereo not shown) | -16.6 |
| CCN(CC)CCNC(=O)c1cc(-c2ccco2)nc2ccccc12.Cl | -65.5 |
| Cc1ccc(CNC(=O)C2CCCN2C(=O)Nc2ccccc2)cc1 (stereo not shown) | -8.61 |
| C[C@]12CS(=O)(=O)C[C@H]1SC(=S)N2c1ccccc1 | -0.916 |
| CN(Cc1ccccc1)C(=O)c1ccc(NC(=O)c2ccccc2)cc1 | -59.9 |
| CC1CCN(c2nc(-c3ccc(F)cc3)cc(C(F)(F)F)n2)CC1 | 15.6 |
| Cc1ccc(CN(CC(=O)NCc2ccc3c(c2)OCO3)C(=O)c2csnn2)cc1 | -50.5 |
| Cn1cnnc1SCC(=O)NCCC(c1ccccc1)c1ccccc1 | 7.79 |

| SMILES | hERG current change (%, negative = inhibition) at 10uM [%] |
| --- | --- |
| Cl.Clc1ccccc1C(c1nnnn1Cc1ccco1)N1CCN(Cc2ccco2)CC1 (stereo not shown) | -27.6 |
| Cc1noc(C)c1COC(=O)[C@@H](NC(=O)c1ccccc1Cl)C(C)C | 5.09 |
| CCC1C(c2ccccc2)NC(c2ccccc2)CC1(O)c1ccc(F)cc1.Cl (stereo not shown) | 11.4 |
| CC(C)C(OC(=O)c1ccco1)C(=O)NCc1cccs1 (stereo not shown) | -0.362 |
| COc1cc(/C(C)=N/N2CCN(Cc3ccc(C)cc3)CC2)ccc1O | -44.3 |
| CCC(=O)c1ccc(OCC(=O)OCC(=O)c2c(N)n(C)c(=O)n(C)c2=O)cc1 | 5.93 |
| COc1ccc(NC(=O)CN(C)C(=O)c2ccc(N3CCOCC3)c([N+](=O)[O-])c2)cc1 | -46.3 |
| CCOC(=O)c1cc2sccc2n1CCCN1C(=O)c2ccccc2C1=O | 6.01 |
| CCN(CC)c1ccc(NC(=O)c2ccccc2F)cc1 | -9.39 |
| O=C(C1=C[C@@H](c2ccc3c(c2)OCO3)C[C@@H](OCCCCO)O1)N1CCN(Cc2ccc3c(c2)OCO3)CC1 | -65.9 |
| Cc1cc(C)c(S(=O)(=O)N2CCN(c3ccc([N+](=O)[O-])c(-n4nc(C)cc4C)c3)CC2)c(C)c1 | -7.91 |
| O=C(NC1CCN(Cc2ccccc2)CC1)c1ccc(CS(=O)c2ccc(F)cc2)o1 (stereo not shown) | -22.4 |
| CC(C)(C)OC(=O)NCCCC[C@H](NC(=O)c1[nH]cnc1C(=O)Nc1ccccc1)C(=O)OC(C)(C)C | 15.6 |
| COC(=O)CN1CCN(C(c2ccccc2)c2ccccc2)CC1 | 5 |
| Cc1ccc(CNC(=O)CCSCc2ccc(C)cc2)cc1 | -2.27 |
| C/C(=N\NC(=O)c1cccs1)C(C)(C)C | 5.21 |
| COc1ccc(CC(=O)OCC(=O)Nc2ccc(OC(F)F)cc2)cc1OC | -19.7 |
| O=C(COc1ccc(S(=O)(=O)NC2CCCCC2)cc1)NCCC1=CCCCC1 | 2.33 |
| O=c1[nH]c(=S)n(-c2ccc(Cl)cc2)c(O)c1/C=N/N1CCOCC1 | -6.08 |
